From PubChem BioAssay (EPA / NIEHS)
Active and inactive are the calls of the source. The calls were made as follows: active = hit-call score of the fitted dose curve at least 0.9, where 1 is the maximum; inactive = score below 0.9.

The molecules below were run on Forkhead box O3 (FOXO3), FOXO3 (gene 2309) (assay: LTEA_HepaRG_FOXO3: Life Technologies and Expression Analysis (LTEA) Assay for Forkhead box O3 (FOXO3) using HepaRG (AID 2283459)). Details: mRNA level, 48 h; actives raise or lower the signal.
Method: LTEA_HepaRG is a cell based, multiplexed-readout assay that uses HepaRG, a human liver cell line, with measurements taken at 48 hours after chemical dosing on a 96-well plate.LTEA_HepaRG_FOXO3 is one of 102 assay component(s) measured in the LTEA HepaRG cell culture assay. It is a marker of Cell proliferation, survival, death.Data from the assay component LTEA_HepaRG_FOXO3 was analyzed into 1 endpoint. This assay endpoint, LTEA_HepaRG_FOXO3, was analyzed with bidirectional fitting relative to DMSO as the negative control and baseline of activity. Using a type of inducible reporter, measures of mRNA induction for gain or loss-of-signal activity can be used to understand regulation of transcription factor activity. To generalize the intended target to other relatable targets, this assay endpoint is annotated to the dna binding intended target family, where the subfamily is forkhead box protein.
A total of 1060 chemcials from the ToxCast library were tested in eight-point concentration-response experiments. Cell culture and cytotoxicity assays were conducted at Thermo Fisher Scientific's Custom Services facility (Madison, WI). A single lot of human HepaRG cells (Thermo Fisher Scientific, Frederick, MD) was used for the cell culture experiments. 96-well format collagen type I coated plates of human HepaRG cells were prepared using established methods. Briefly, cryopreserved HepaRG cells were thawed, plated at a density of approximately 100,000 cells/well in HepaRG Thaw, Plate, and General Purpose media (HPRG770, Thermo Fisher Scientific), and incubated for 48 hours. 0.5% DMSO was selected as vehicle control to balance the requisite need of DMSO in HepaRG cultures to maintain differentiation (for example, baseline metabolism, proportions of hepatocytes vs. cholangiocytes), while enabling further hepatic receptor pathway activation (for example, PXR and CAR) in response to chemical exposure. 48 hours after plating, the culture medium was replaced with HepaRG Serum-Free Incudtion Media. Cells were exposed to each test chemical in duplicate and maintained in CO2 incubators for another 48 hours. Chemical plates were thawed to room temperature and 200x concentrations of treatment groups were prepared. 8-point conentration-reponse curves were made with the highest exposure at 100 uM, followed by half-log dilutions, all in 0.5% DMSO. Each test plate contained variouse controls, induction positive controls (1mM phenobarbital), cytotoxicity positive controls ([…] aflatoxin B1), vehicle controls (0.5% DMSO), and total lysis controls (0.5% DMSO). Cell morphology images were taken using an Essen IncuCyte FLR automated microscope, with six 96-well plates imaged in about 24 minutes. Images were captured and exported and JPEG files. Spent culture media was transfered to black-well plates for the LDH assay, and remaining media was sorted at -80 C for later use. Cells were treated with RLT buffer and frozen until shipped for gene expression analysis. Total RNA was isolated from the cell suspension in 75 uL of Buffer RLT (Qiagen, Germantown, MD 20874) by Quintiles/Expression Analysis (Durham, NC) using a custom isolation procedure. Total RNA from each plate well was transferred to a preamplification plate. Fluidigm's 96.96 Dynamic ArrayTM (Fluidigm, Amsterdam, the Netherlands) technology was used for gene expression analyses by quantitative reverse transcription polymerase chain reaction (qRT-PCR, performed by Quintiles/Expression Analysis, Durham, NC)89. Standard TaqManTM Assays (Applied Biosystems/ThermoFisher Scientific, Foster City, CA) were used to assess the expression of 93 genes selected based on their selectivity and sensitivity to important hepatic receptors known to be modulated by environmental chemicals; importance in human hepatocyte functionality; and hepatotoxicity. […]

| Structure (SMILES) | outcome |
| --- | --- |
| CCCN(CCC)c1c([N+](=O)[O-])cc(C(C)C)cc1[N+](=O)[O-] | inactive |
| CCC(C)(C)c1ccc(O)cc1 | inactive |
| O=[N+]([O-])c1ccccc1 | inactive |
| CCCCN(CCCC)N=O | inactive |
| Cc1ccc([N+](=O)[O-])cc1C | inactive |
| CCC1(c2ccccc2)C(=O)N=C(O)NC1=O (stereo not given) | inactive |
| O=P1(N(CCCl)CCCl)NCCCO1 (stereo not given) | inactive |
| c1cc2c3c(cccc3c1)CC2 | inactive |
| COCCOCCO | inactive |
| O=C(O)C1C(C(=O)O)C2(Cl)C(Cl)=C(Cl)C1(Cl)C2(Cl)Cl (stereo not given) | inactive |
| CCCCN(CCCC)SN(C)C(=O)Oc1cccc2c1OC(C)(C)C2 | inactive |
| CCOS(=O)(=O)OCC | inactive |
| CC(Cc1ccc(OCC(=O)O)cc1)NCC(O)c1csc(C(F)(F)F)n1 (stereo not given) | inactive |
| CSC(C)(C)C=NO | inactive |
| CCCCc1ccccc1 | inactive |
| ClC(Cl)c1ccccc1 | inactive |
| Cc1ccc(O)cc1C | inactive |
| CCOc1ccc(C(C)(C)COCc2cccc(Oc3ccccc3)c2)cc1 | inactive |
| CC(C)(C)c1ccc(O)cc1 | inactive |
| c1ccc(OP(Oc2ccccc2)Oc2ccccc2)cc1 | inactive |

| Structure (SMILES) | outcome |
| --- | --- |
| Nc1cc2c3c(c1)C(c1ccccc1)=N[C@@H](NC(=O)c1cccnc1)C(=O)N3CC2 | inactive |
| [N-]=[N+]=[N-] | inactive |
| Cc1ccc(N)cc1N | inactive |
| Nc1ccc2ccccc2c1 | inactive |
| CCN(CC)c1ccccc1 | inactive |
| O=[N+]([O-])c1ccc(Cl)c(Cl)c1 | inactive |
| CC(Cl)(Cl)C(=O)O | inactive |
| CCOP(=S)(Oc1ccc([N+](=O)[O-])cc1)c1ccccc1 (stereo not given) | inactive |
| CCOP(=S)(OCC)SCSCC | inactive |
| Cc1cccc(N)c1 | inactive |
| c1nc[nH]n1 | inactive |
| OCC1CO1 (stereo not given) | inactive |
| ClC1=C(Cl)C2(Cl)C3C(Cl)C(Cl)CC3C1(Cl)C2(Cl)Cl (stereo not given) | inactive |
| O=C(O)C(Cl)Cl | inactive |
| CCNc1nc(Cl)nc(NC(C)(C)C)n1 | inactive |
| ClC(Cl)(Cl)c1ccccc1 | inactive |
| CN(C)C(=O)Cl | inactive |
| CCOC(=O)c1ccccc1C(=O)OCC | inactive |
| O=P(Oc1ccccc1)(Oc1ccccc1)Oc1ccccc1 | inactive |
| CCCCCCCc1ccc(O)cc1 | inactive |
